Giardia FBPA inh: Giardia lamblia aldolase inhibition | A8B2U2 | hit rate 0.71% among 290,000 | purified Giardia FBPA | Potency, µM (top dose mostly 59.6 µM), inactives show at the top dose activity, negative = inhibition, usual class: inhibitors; further: potency means the concentration at half of the fitted maximal effect; on the % scale 0 is the no-effect control and ±100 the full control effect; nearly all actives have a fitted effect of over 55% in size
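Giardia FBPA (40 nM reagent) was preincubated 10 min at RT with compound (up to 57.5 uM final), then substrate plus GAPDH/TPI/NAD/arsenate coupling system with diaphorase/resazurin was added; resorufin fluorescence (525/598 nm) was read after 20 min.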
Cycloheximide cs: counter-screen for Shiga toxin inhibitors: cycloheximide protein synthesis inhibition | hit rate 12% among 300,000 | cell reporter, cycloheximide protein synthesis inhibition counterscreen | max response, %; in the data active means max response mostly above about 13%, no sharp cut-off; inactive means mostly below about 14%; further: read at 38.3 µM for the half of the compounds with a filed dose; 0% is about no effect
Shiga toxin inh: inhibitors of Shiga toxin in Vero cells; inhibition, % at 38.7 µM; hit rate 9.2% among 290,000; Vero cells, Shiga toxin protein synthesis inhibition reporter; in the data active means inhibition mostly above about 28%, no sharp cut-off; inactive means mostly below about 43%; further: 0% is about no effect
Tb PYK inh: T. brucei pyruvate kinase inhibition; TbPYK enzyme, Kinase-Glo Plus ATP luminescence, 45 min; Potency, µM (top dose mostly 76.8 µM), inactives show at the top dose activity, negative = inhibition, hits mostly inhibitors; hit rate 0.12% among 410,000; further: potency means the concentration at half of the fitted maximal effect; on the % scale 0 is the no-effect control and ±100 the full control effect; nearly all actives have a fitted effect of over 50% in size
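TbPYK + substrate in 50 mM TEA pH 7.2, 100 mM KCl, 10 mM MgCl2, 0.05% BSA, 0.01% Tween-20; cpd pinned; ADP 130 uM final; 45 min RT; Kinase-Glo Plus 10 min; luminescence endpoint.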
RE007 growth inh: less growth of the S. pombe RE007 Vpr strain; S. pombe RE007 Vpr strain, BacTiter-Glo ATP luminescence, 24 h; Potency, µM (top dose mostly 92.2 µM), for the others: at the highest dose activity change, negative = less growth, actives largely listed as inhibitors; hit rate 0.21% among 360,000; active means well fitted falling curve with a large enough effect; inconclusive means small, poorly fitted or top-dose-only effect; inactive means no such curve, though single readings can be large or run the other way; further: potency means the concentration at half of the fitted maximal effect; on the % scale 0 is the no-effect control and ±100 the full control effect; nearly all actives have a fitted effect of over 50% in size
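Fission yeast strain RE007, carrying one chromosomally integrated HIV-1 vpr copy, was seeded at OD 0.01 in PMG+AL medium with 23 nL pinned compound. After 24 h at 30 °C and 99% humidity, viability was read by BacTiter-Glo luminescence.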
LmPK inh: inhibitors of Leishmania mexicana pyruvate kinase; Potency, µM (highest dose often 57.5 µM), for the others: top-dose activity change, negative = inhibition, usual class: inhibitors; purified LmPK, Kinase-Glo ATP luminescence, 1 h; hit rate 0.37% among 290,000; Q27686; further: potency means the concentration at half of the fitted maximal effect; on the % scale 0 is the no-effect control and ±100 the full control effect
Target sequence (Q27686 whole entry, looked up): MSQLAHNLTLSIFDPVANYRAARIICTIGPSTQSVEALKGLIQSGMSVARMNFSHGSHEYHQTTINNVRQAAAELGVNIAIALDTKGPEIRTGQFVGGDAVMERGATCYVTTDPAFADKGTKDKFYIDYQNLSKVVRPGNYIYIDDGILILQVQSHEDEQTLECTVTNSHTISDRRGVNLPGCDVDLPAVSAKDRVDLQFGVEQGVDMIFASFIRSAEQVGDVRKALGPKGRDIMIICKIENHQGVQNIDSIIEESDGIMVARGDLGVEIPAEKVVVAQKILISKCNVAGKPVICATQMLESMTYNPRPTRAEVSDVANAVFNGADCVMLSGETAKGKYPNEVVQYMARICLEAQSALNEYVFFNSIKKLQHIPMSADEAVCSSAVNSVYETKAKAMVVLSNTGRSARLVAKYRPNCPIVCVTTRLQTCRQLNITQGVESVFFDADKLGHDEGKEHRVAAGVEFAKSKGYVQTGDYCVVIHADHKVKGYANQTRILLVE
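Purified LmPK (0.1 nM) with 0.5 mM PEP and 0.1 mM ADP in imidazole buffer pH 7.2 with MgCl2/KCl, 1 h at room temperature. ATP formed was read by luciferase luminescence and normalized to no-enzyme and uninhibited controls.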
* = called active by the depositor; ? = inconclusive; / = no result shown; + = active, no number; [ ] = another dose, or the depositor's remark. Many of the other results were omitted from the sample, so hits are more common in it than they were. Unless noted, the call rests on the fitted dose curve; in most records, active means well fitted curve in the direction sought with a large enough effect; inconclusive means small, poorly fitted or top-dose-only effect, or another doubt; inactive means no such curve, though single readings can be large; an effect the other way counts as inactive or inconclusive.

SMILES	Giardia FBPA inh	Cycloheximide cs	Shiga toxin inh	Tb PYK inh	RE007 growth inh	LmPK inh
Cc1ccc(NC(=O)C2CCCN(c3nnc(-n4c(C)ccc4C)s3)C2)c(C)c1 (configuration not stated)	/	/	/	-8.1%	/	/
CC1=C(c2ccc(NN=C(C#N)C#N)cc2)NNC(=O)C1	/	/	/	1.2%	/	/
CC(C)C(=O)Nc1ccc(Nc2ccccc2)cc1	-0.1%	17.3*	15.3	-4.7%	-23.6%	4.8%
Nc1c(C=C2C=CC(=O)C=C2)c(=O)nc2snc(SCc3ccccc3)n12	25.8%	33.1*	46.8*	-0.4%	-15.6%	1.9%
CCc1nnc(NC(=O)C2Cc3ccccc3CN2S(=O)(=O)c2ccc(C)cc2)s1 (configuration not stated)	/	37.5*	59.3*	-2.9%	-16.0%	2.2%
COc1ccc(C(=O)N2CCC3(CCN(CC(C)C)CC3)CC2)cc1	1.5%	/	/	-5.0%	/	/
C/C(=N\NC(=O)c1ccc2ccccc2c1)c1cccs1	/	44.6*	94.4*	-5.8%	-6.0%	-2.1%
COc1cccc(-c2cc(C(=O)Nc3ccc4c(c3)OCO4)no2)c1	1.9%	-2.9	2.4	-0.7%	2.4%	-4.9%
O=C(/C=C/Sc1ccccc1)c1ccc(Cl)cc1	0.7%	68.2*	115.8*	4.1%	?	-9.5%
Fc1ccc(/C=N/NC(=S)Nc2ccc(Cl)cc2)cc1F	2.4%	21.9*	19.7	-15.7%	-10.5%	-1.1%
O=C(Nc1sc2c(c1C(=O)O)CCCCC2)c1ccccc1F	?	41.3*	108.7*	7.7%	?	-10.2%
O=C(C[n+]1cccc(Br)c1)c1ccccc1	-0.5%	-8.3	-4.9	-0.4%	14.8%	0.9%
C/C(=N\Nc1ccc(Cl)c(C(=O)O)c1)c1cccc([N+](=O)[O-])c1	-9.1%	80.4*	158.6*	-9.4%	3.5%	-10.9%
COc1ccccc1-n1c(=O)oc2ccc(Cl)cc2c1=O	-4.1%	59.4*	85.5*	-5.5%	?	-5.2%
C/C(=N\NC(=O)c1ccc(O)cc1O)c1cccnc1	-3.1%	39.7*	72.8*	-6.3%	18.3%	-0.6%
CCOC(=O)C1(Cc2cccc(OC)c2)CCCN(C(=O)c2cc(C)oc2C)C1 (configuration not stated)	/	39.4*	76.0*	0.1%	10.7%	6.9%
O=[N+]([O-])c1cccc(C(=Nc2cccc(Cl)c2)NO)c1	-14.6%	-3.0	-5.6	4.1%	-4.0%	3.7%
CC(C)(CO)NCc1ccccc1OCC(=O)Nc1ccccc1	3.5%	24.3*	63.6	-2.7%	9.2%	-11.6%
COc1cc(O)sc1C=Nc1ccc(Cl)cc1	-10.3%	31.3*	41.8*	-8.5%	-3.0%	10.1%
O=[N+]([O-])c1ccc(Oc2ccc(OCc3ccccc3)cc2)nc1	0.7%	-1.1	-6.4	-1.3%	2.2%	-4.0%
O=C(Nc1sc2c(c1C(=O)O)CCCC2)c1cccs1	-13.1%	27.2*	127.4*	/	-38.8%[3.69 µM]	-14.5%
COc1cc(OC)cc(C(=O)O/N=C(\N)c2ccncc2)c1	6.1%	5.4	26.3	-13.1%	-10.0%	-0.8%
CC(=O)c1ccc(N2CCN(c3ncnc4c3nc3n4CCCC3)CC2)cc1	/	/	/	-4.0%	/	/
COC(=O)C(C(=O)OC)c1ccc(NC(=O)c2cccc(Cl)c2)cc1	-1.3%	-1.2	2.6	-18.9%	3.5%	1.3%
C/C(=N\NC(=O)c1ccc(N(C)C)cc1)c1ccc(C)cc1C	3.2%	21.2	24.5*	2.1%	7.5%	-3.2%
SMILES	Giardia FBPA inh	Cycloheximide cs	Shiga toxin inh	Tb PYK inh	RE007 growth inh	LmPK inh
Cc1cccc(-n2cnc(C(=O)NC3CCCCCC3)c2)n1	-3.9%	59.7*	75.8*	-4.6%	-6.4%	-8.5%
Nc1nc2ccc(NC(=O)c3ccco3)cc2s1	-1.1%	50.8*	107.0*	-10.8%	-2.9%	-8.8%
C/C(=N\NC(=O)c1cc(Br)ccc1O)c1ccccn1	-5.1%	27.7*	40.6*	4.8%	-12.8%	4.4%
O=C(NCCc1ccc(F)cc1)C(=O)NCC(c1cccs1)S(=O)(=O)c1ccc(F)cc1 (configuration not stated)	/	/	/	-3.6%	/	/
COc1ccc(N(C)C(=O)CCn2cnc3onc(-c4ccc(F)cc4)c3c2=O)c(OC)c1	/	/	/	-0.5%	/	/
CCCCCCCCCCCCC[N+](C)(C)Cc1ccccc1	-0.6%	/	/	/	/	/
Cc1ccc(C)c(CN2CCC(CNC(=O)C(CC(C)C)N3Cc4ccccc4C3=O)CC2)c1 (configuration not stated)	/	/	/	6.6%	/	/
COc1cccc(N(C(=O)CNC(=O)c2ccco2)C(C(=O)NC2CCCC2)c2cccnc2)c1 (configuration not stated)	1.0%	-4.3	-7.5	11.7%	-12.9%	-5.9%
Cc1ccc(-c2nc(N3CCN(S(=O)(=O)c4ccc(F)cc4)CC3)c3ccc(Cl)cc3n2)cc1	/	-7.0	-16.7	/	/	/
COc1ccc2c(CNCc3ccc(Cl)cc3)c(C(=O)O)n(Cc3ccccc3C)c2c1	/	/	/	4.0%	/	/
CC1(C)OC(=O)C(=NNc2ccc(Cl)cc2)C(=O)O1	-7.9%	59.8*	63.0*	2.7%	-14.7%	-3.1%
COC(=O)c1cc(C)sc1NC(=O)CCc1ccccc1	5.2%	-2.5	/	-10.1%	0.5%	4.8%
CC1(C)OC(=O)C(=NNc2ccc(O)cc2)C(=O)O1	-0.9%	12.7*	41.5	4.3%	-12.4%	1.7%
O=C1OC(Cc2ccccn2)C(O)=C1C1=NCCCCN1 (configuration not stated)	-0.4%[12.9 µM]	39.4*	115.8*	-1.9%	-9.2%	-4.6%
CCCN(CCC)c1cc(C)nc2nc(-c3ccc(Cl)cc3)nn12	/	/	/	-2.3%	/	/
CCOc1ccc2c(c1)n([O-])c1c([n+]2=O)CCCC1	14.1µM*	16.4	39.9	-12.7%	10.5%	-6.3%
O=C(COc1ccc(Cl)cc1)N1CCCC1	-1.5%	12.2*	37.1*	-5.3%	-3.9%	-3.0%
CCOc1cc(/C=N/Nc2nn3cnnc3c3ccccc23)ccc1O	-15.5%	11.8*	24.6	0.2%	-7.3%	15.8µM*
Cc1nc(COC(=O)c2c(C)nn(-c3ccccc3)c2C)cs1	3.9%	35.5*	100.1*	-3.4%	-8.4%	-2.4%
CCCS(=O)(=O)NCCc1csc2nc(-c3ccc(OC)cc3)nn12	/	/	/	0.9%	/	/
O=C1NC(=O)C(=Cc2ccco2)C(=O)N1	/	/	/	?	12.2%	/
Cc1cccc(-c2noc(CN(C(=O)COc3ccc(Br)cc3C)C(C)C)n2)c1	/	/	/	8.9%	/	/
CCn1cc(C(=O)Nc2ccc(C(C)C)cc2)c2cc(OC)c(OC)cc2c1=O	/	/	/	8.0%	/	/

From PubChem
